For 61 compounds, normalized activity (activation) results are on record in PubChem BioAssay AID1259310 (The Scripps Research Institute Molecular Screening Center, 2017).

Out of some 650,000 compounds screened, about 850 (0.13%) were called active. The sample holds actives, similar compounds and a random draw of the others, so the mix is not that of the screen. No stated cut-off is given here; in the data, active means normalized activity above about 1.9%; inactive means the rest.

Sequence of F-box/WD repeat-containing protein 7 (Homo sapiens) (Q969H0 whole entry, looked up): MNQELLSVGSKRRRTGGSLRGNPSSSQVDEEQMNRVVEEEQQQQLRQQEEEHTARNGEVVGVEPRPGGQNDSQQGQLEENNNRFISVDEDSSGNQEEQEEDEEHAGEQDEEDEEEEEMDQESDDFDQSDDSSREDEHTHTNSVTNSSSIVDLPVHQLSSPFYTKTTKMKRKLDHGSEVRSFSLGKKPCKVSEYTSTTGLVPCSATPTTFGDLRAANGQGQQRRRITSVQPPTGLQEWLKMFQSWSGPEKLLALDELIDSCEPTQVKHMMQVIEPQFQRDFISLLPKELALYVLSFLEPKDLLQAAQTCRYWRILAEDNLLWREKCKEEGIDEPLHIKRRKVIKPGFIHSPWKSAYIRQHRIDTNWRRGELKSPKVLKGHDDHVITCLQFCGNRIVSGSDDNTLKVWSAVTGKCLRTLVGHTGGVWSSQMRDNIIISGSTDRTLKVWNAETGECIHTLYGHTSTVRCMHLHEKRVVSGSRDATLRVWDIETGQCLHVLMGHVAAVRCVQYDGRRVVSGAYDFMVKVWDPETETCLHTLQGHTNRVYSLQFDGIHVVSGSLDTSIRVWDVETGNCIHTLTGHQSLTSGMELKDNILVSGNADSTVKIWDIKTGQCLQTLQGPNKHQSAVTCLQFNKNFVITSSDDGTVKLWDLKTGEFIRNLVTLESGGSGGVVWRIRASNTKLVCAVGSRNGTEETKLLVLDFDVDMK

The experiment concerns the target F-box/WD repeat-containing protein 7 (Homo sapiens) (UniProt Q969H0). In words: FBW7 E3 ligase activators, primary screen, biochemical, AlphaScreen, human (AID 1259310).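 Further: purified mutant Fbw7 with reduced substrate affinity.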 The note with it: AlphaScreen FBW7–phospho-cyclin E peptide binding, activator screen; at 26.1 µM; active compounds read high. On the technique in general: Alpha assays give light when donor and acceptor beads are brought close together.
Consider `COc1ccc(-c2cc(NCCOc3ccccc3)nc(N)n2)cc1`, for which the normalized activity (activation) was 0.12% (inactive). In the case of `CCC1(C)OC(=O)N(C)C1=O` (stereo unspecified), the normalized activity (activation) was 2.13% (active). The figure for `CC(=O)Nc1ccc(C(=O)NNC(=O)C(C)Oc2ccc(Cl)cc2Cl)cc1` (stereo unspecified) is -1.25% (inactive).

As to `CCOc1ccc(-n2nc(C(=O)Nc3ccccc3C(F)(F)F)c3ccccc3c2=O)cc1`, the normalized activity (activation) was -0.03% (inactive). For `CCCCOC(=O)C1=C(C)N(C)C(=O)NC1c1cc(Cl)c(O)c(OC)c1` (stereo unspecified) the value was -0.11% (inactive); for `Cc1c(C(=O)N2CCCC2)oc2c1-c1nn(CC(=O)N3CCCC3)cc1CC2`, 8.41% (active). With `COc1ccc(S(=O)(=O)NCC(=O)Nc2cccc(Br)c2)cc1OC`, the normalized activity (activation) was -0.15% (inactive).

In the case of `Fc1ccc(Nc2nc(NCC3CCCO3)c3ccccc3n2)cc1` (stereo unspecified), the normalized activity (activation) was -0.11% (inactive).

In the case of `C=CCN(C)C(=O)c1c(C(F)(F)F)nc2c(OC)cccn12`, the normalized activity (activation) was 0.11% (inactive). With `Cc1c(-c2nc3cnccn3c2NCc2ccc(F)cc2)cnn1C`, the normalized activity (activation) was -0.04% (inactive). For `COc1ccc2c(c1)c(=O)c1ccccc1n2CC(=O)Nc1ccc(F)cc1`, the normalized activity (activation) was 0% (inactive). As for `CSc1ncc(C(=O)Nc2ccc3c(c2)OCCO3)c(C)n1`, the normalized activity (activation) was 0.15% (inactive). Take `COCC(C)NC(=O)c1ccccc1I` (stereo unspecified): the normalized activity (activation) is 0.14% (inactive). The figure for `C#CCN1C(=O)C(O)(CC(=O)c2ccc(OC)c([N+](=O)[O-])c2)c2ccccc21` (stereo unspecified) is 0.12% (inactive); for `COc1ccc(N2CCN(C(CNC(=O)C(C)C)c3ccco3)CC2)cc1` (stereo unspecified) it is 0% (inactive). For `CC1(C)N=C(SCC(=O)Nc2ccc(Br)cc2)C(c2ccccc2)=N1`, the normalized activity (activation) is 2.4% (active). With `O=C(CC(=O)c1ccccc1O)c1ccccc1`, the normalized activity (activation) was 0.25% (inactive). For `Cc1sc2ncn3c(SCC(=O)N4CCc5ccccc54)nnc3c2c1C`, the normalized activity (activation) is -0.09% (inactive).

Take `N#Cc1c2c(c(-n3ccnc3)n3c1nc1ccccc13)CCC2`: the normalized activity (activation) is 0.17% (inactive). For the compound `COc1cc(C2CC(=O)NC3=C2C(=O)CC(C)(C)C3)cc([N+](=O)[O-])c1O` (stereo unspecified), the normalized activity (activation) was -0.34% (inactive). For the compound `O=C(CN(c1ccccc1)S(=O)(=O)c1ccccc1[N+](=O)[O-])Nc1ccc(F)cc1`, the normalized activity (activation) was 0.71% (inactive). Turning to `CCC(c1nnnn1CCC(C)C)N1CCN(C(=O)c2ccco2)CC1` (stereo unspecified), the normalized activity (activation) is 2.16% (active). `CN(C)CCCNc1ncc2c(n1)c(=O)c(C#N)c1[nH]c3ccccc3c(=O)n12`: the normalized activity (activation) is -0.01% (inactive). For `O=c1c(NCCN2CCCCCC2)c(-c2ccc(Cl)cc2)c1=O`, the normalized activity (activation) was 0% (inactive). For `O=C(Cc1ccccn1)N1CCCC(c2nc(N3CCOCC3)ncc2-c2ccncc2)C1` (stereo unspecified) the value was -0.05% (inactive); for `O=C(CSc1n[nH]c(-c2cccs2)n1)NC(=O)NC12CC3CC(CC(C3)C1)C2`, -0.03% (inactive). For `CN(C)c1cccc(Nc2cccc(C(=O)NC3CC3)n2)c1`, the normalized activity (activation) was -0.12% (inactive). For the compound `Cc1cc(C(=O)NCc2nnc3n2CCN(Cc2ccccc2)CC3)c(C)o1`, the normalized activity (activation) was -0.06% (inactive). The figure for `COc1ccc(C(=O)NCCC(=O)NC2CCCC2)cc1OC` is 0.02% (inactive); for `Cc1cc(NCCN2CCCCCC2)n2c(nc3ccccc32)c1C#N` it is 2.12% (active); for `COC(=O)CNC(=O)CNS(=O)(=O)c1ccccc1[N+](=O)[O-]` it is 0.14% (inactive). For `Cc1cccc(OCCC(=O)NNC(=O)Cc2cccn2C)c1`, the normalized activity (activation) was -0.11% (inactive). With `Cc1ccc2nc(NC(=O)c3cc(-c4ccc(Cl)s4)nc4ccccc34)sc2c1`, the normalized activity (activation) was -0.02% (inactive).

For `COc1ccc(NC(=O)c2sc3nc(-c4cccc([N+](=O)[O-])c4)cn3c2C)cc1`, the normalized activity (activation) was -0.14% (inactive). For `Nc1ccnc2cc(-c3ccccc3)nn12`, the normalized activity (activation) is -0.02% (inactive). Turning to `Cc1cccc2sc(NC(=O)c3ccc(S(=O)(=O)N4CC(C)CC(C)C4)cc3)nc12` (stereo unspecified), the normalized activity (activation) was 0.22% (inactive). As for `CCOc1ccc(Nc2nc(C)c([N+](=O)[O-])c(Nc3ccc(OC)cc3)n2)cc1`, the normalized activity (activation) was -0.11% (inactive). Turning to `CC(=O)N(C)c1nc(-c2cccc(N(C)C)c2)ccc1C(=O)NC1CCCCC1`, the normalized activity (activation) was 1.86% (active). `NNC(=O)CNC(=O)CNS(=O)(=O)c1ccc([N+](=O)[O-])cc1`: the normalized activity (activation) is 1.97% (active). As for `COc1ccc(NC(=S)C(=O)Nc2ccccc2)cc1`, the normalized activity (activation) was 0.08% (inactive).

Regarding `Oc1ccccc1-c1nc(CI)no1`, the normalized activity (activation) was 0.03% (inactive). On to `COc1cccc2c1OC1(CCN(C(=O)Nc3cccc(F)c3)CC1)OC2`, for which the normalized activity (activation) was -0.04% (inactive). Turning to `COc1cccc(C(=O)N2CCc3ccccc32)c1`, the normalized activity (activation) was 0.05% (inactive). For `Cc1cccc(C)c1NC(=O)C(=O)NCCCO` the value was 0.01% (inactive); for `CN(C)c1cccc(Nc2cc(C(=O)NC3CC3)c3ccccc3n2)c1`, 0.31% (inactive). Regarding `CC(C)c1ccc(OCC(=O)N/N=C/c2cccnc2)cc1`, the normalized activity (activation) is -0.04% (inactive). For `CCOC(=O)C1=C(C)N=c2s/c(=C\c3ccc(OCc4ccc([N+](=O)[O-])cc4)c(OC)c3)c(=O)n2C1c1ccc2c(c1)OCO2` (stereo unspecified) the value was 0.04% (inactive); for `COCCOC(=O)C1=C(C)NC2=C(C(=O)CC(c3ccccc3)C2)C1c1cc(OC)ccc1OC` (stereo unspecified), 0.27% (inactive). Regarding `COc1ccc(C(c2nnnn2C(C)(C)C)N2CCN(c3ccccc3)CC2)cc1` (stereo unspecified), the normalized activity (activation) is 0.3% (inactive). On to `Cc1cccc(NC(=O)c2ccccc2Nc2ccc(S(=O)(=O)C(F)(F)F)cc2[N+](=O)[O-])c1`, for which the normalized activity (activation) is 0.06% (inactive). The figure for `CCN(Cc1ccccc1)C(=O)c1cc2c(=O)n3cccc(C)c3nc2n1C` is 3.93% (active); for `O=C(O)COc1ccc(C2Nc3ccccc3S(=O)(=O)N2Cc2ccccc2)cc1` (stereo unspecified) it is -0.1% (inactive); for `CC(=O)c1cccc(-c2nc3ncnc(NCCOc4ccccc4)c3[nH]2)c1` it is 0.01% (inactive). In the case of `O=[N+]([O-])c1ccc(S(=O)(=O)NCCc2ccccc2)cc1`, the normalized activity (activation) was 0.18% (inactive). Take `CC1CC(C)CN(CCS(=O)(=O)c2ccc(Oc3ccc(S(=O)(=O)CCN4CC(C)CC(C)C4)cc3)cc2)C1` (stereo unspecified): the normalized activity (activation) was -0.1% (inactive). For `CN(C)C(=O)CN(C)C(=O)c1c(C(F)(F)F)nc2ccccn12` the value was 0.23% (inactive). As for `CCCCSc1ncnc2c1c(-c1ccccc1)cn2-c1ccc(OC)cc1`, the normalized activity (activation) is -0.03% (inactive). On to `CN(C)c1ccc(C(c2nnnn2C(C)(C)C)N2CCN(Cc3ccccc3)CC2)cc1` (stereo unspecified), for which the normalized activity (activation) is 1.85% (active).

Consider `COc1cc(OC)c(C2Nc3cccc4cccc(c34)N2)cc1OC`, for which the normalized activity (activation) is 1.96% (active). With `CC1=C(C(=O)Nc2cccc(C(=O)Nc3cccc(Cl)c3C)c2)SCCO1`, the normalized activity (activation) was -0.1% (inactive). In the case of `CCSC1=NSC2=NC(=O)/C(=C\c3ccc(OC)cc3)C(=N)N12`, the normalized activity (activation) is 0.04% (inactive).
